According to PubChem BioAssay (NCI):
About 83,000 compounds went through this panel and 20% of them were active in at least one assay; those are over-represented in the sample as a whole.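 Compound tested at a single concentration for 48 hours in 96-well plates; a percent growth value below 10 was scored as active.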 Active and inactive are the calls of the source.

Test system: HL-60(TB) leukemia
Experiment: NCI-60 one-dose screen, 48 h (100 = growth as untreated, 0 = no growth, -100 = all killed)
Conditions: 10 µM unless noted

Structure (SMILES) | growth
Cc1ccc(S(=O)(=O)NNC(=O)/C(=C\c2ccc(Cl)cc2)c2nc3ccccc3s2)cc1 | 89.7% (inactive)
Brc1ccccc1Nc1ccc2nnc(-c3ccncc3)n2n1 | 96.4% (inactive)
COc1ccc2c(-c3ccc(F)cc3)c(C#N)c(=NC(C)=O)oc2c1 | -17.4% (active)
CC(C)(C)C(=O)Nc1nc2c(s1)CCc1ccn(S(=O)(=O)c3ccccc3)c1-2 | 70% (inactive)
CC(=O)O[C@]1(C(C)=O)CCC2C3C[C@H](C)C4=CC(=O)CC[C@]4(C)C3CC[C@@]21C (stereo not given in full) | 87.4% (inactive)
O=C(O)c1cc(I)ccc1O | 103% (inactive)
CCOC(=O)[C@H](CSSc1ncnc2cc[nH]c12)NC(=O)[C@@H](C)c1ccc2cc(OC)ccc2c1 | 7.65% (active)
COc1cc2c(cc1-c1c(C)noc1C)ncc1nc(C3CCCCC3)n([C@H](C)COC(F)F)c12 | 31% (inactive)
COc1ccc(-c2nc(Nc3cc(C)[nH]n3)c3ccccc3n2)cc1 | 41.4% (inactive)
CCCCCCCCC(=O)OCCCC(CCC(CCC1CCCO1)OC(=O)CCCCCCCC)OC(=O)CCCCCCCC (stereo not given) | 89% (inactive)
Cc1ccc(NC(=O)c2[nH]c(SCCN(C)C)nc2-c2ccc(F)cc2)cc1C#Cc1cnc2cccnn12 | -54.9% (active)
CC(C)CC(NC(=O)OCC1c2ccccc2-c2ccccc21)C(=O)O (stereo not given) | 105% (inactive)
O=S(=O)(O)C(C(I)I)S(=O)(=O)O | 109% (inactive)
COc1cc(C2C(C#N)=C(N)Oc3cc(O)ccc32)cc(OC)c1OC (stereo not given) | -26% (active)
O=C(NCCCCCCNC(=O)OCc1ccc2c(Cl)cc(Cl)c(O)c2n1)OCc1ccc2c(Cl)cc(Cl)c(O)c2n1 | -46.2% (active)
C=C(C)[C@@H]1CC[C@]2(C(=O)NC(C)=O)CC[C@]3(C)[C@H](CC[C@@H]4[C@@]5(C)CCCNC(C)(C)[C@@H]5CC[C@]43C)[C@@H]12 | -51.2% (active)
O=C(CN1C=NC2C(N3CCOCC3)=NC=NC21)c1cccc2ccccc12 (stereo not given) | 103% (inactive)
CN(C)c1nc(-c2ccco2)n2nc(-c3ccc(Cl)cc3)cc2n1 | 90.8% (inactive)
CC[C@H](C)[C@@H]1NC(=O)[C@H](Cc2ccc(O)cc2)N(C)C(=O)[C@H](Cc2ccccc2)NC(=O)CN(C)C(=O)[C@@H]2CCCN2C(=O)[C@@H](Cc2ccccc2)N(C)C(=O)[C@H](CC(C)C)NC1=O | -24% (active)
O=C(CCCCCCN1CC(=O)N2[C@@H](c3ccc(Cl)c(Cl)c3)c3[nH]c4ccccc4c3C[C@H]2C1=O)NO | -11.8% (active)

Structure (SMILES) | growth
CN(C)c1ccc(/C=C(\C#N)c2nc3ccccc3s2)cc1 | 93.3% (inactive)
Nc1nc(Nc2ccccc2SSc2ccccc2Nc2nc(N)nc(-c3ccc(C(F)(F)F)cc3)n2)nc(-c2ccc(C(F)(F)F)cc2)n1 | -17% (active)
COc1cc(-c2nc(C(=O)NCC(=O)NO)nn2-c2ccc(Cl)cc2)cc(OC)c1OC | 97.4% (inactive)
CN1c2ccccc2[C@]2(Cc3ccccc3)Cc3ccccc3N[C@H]12 | 94.7% (inactive)
CC(C)(c1ccc(OCC(O)CNCc2ccco2)cc1)c1ccc(OCC(O)CNCc2ccco2)cc1 (stereo not given) | 63.9% (inactive)
O=C1c2ccccc2C(=O)c2c(NCCN=Cc3ccccc3O)cccc21 | 44% (inactive)
O=C(NCCCN1CCCCC1)c1ccc(-c2nc3ccc4[nH]ncc4c3c3c2CCCC3)cc1 | 93.4% (inactive)
Cn1c(=O)c2c(nc(Nc3cc(=O)[nH]c(=O)[nH]3)n2Cc2ccccc2)n(C)c1=O | 90.6% (inactive)
CC(=O)Cc1nsc(NC(=O)c2cc(-c3cc(Cl)ccc3Cl)oc2C)n1 | 94.3% (inactive)
COCC[C@H]1CCC/C=C/[C@@H]2C[C@H](O)C[C@H]2[C@H](O)/C=C/C(=O)O1 | 3.25% (active)
C=CCOC(=O)C1=C(C)NC(=O)NC1c1c(Cl)n(C)c2ccccc12 (stereo not given) | 109% (inactive)
COc1cc2oc(-c3cccc(C(=O)Nc4ccc5c(c4)OCO5)c3)cc(=O)c2c(O)c1OC | 94.3% (inactive)
Cc1ccccc1C[P+](c1ccccc1)(c1ccccc1)c1ccccc1 | 1.16% (active)
c1ccc(C2CCCCC2)c(OCCCCCN2CCNCC2)c1 | 28.2% (inactive)
Cc1ccc(-c2cc(-c3nnc(SCC(=O)c4ccccc4)o3)c3ccccc3n2)cc1 | 103% (inactive)
Nc1ccc(N=Nc2ccccc2)c2cc(S(=O)(=O)O)ccc12 | 103% (inactive)
COc1ccc(OC)c(Nc2nc3nonc3nc2Nc2cccc(Br)c2)c1 | -14.1% (active)
Cn1c2ccccc2c2ccccc21 | 95.9% (inactive)
O=C(c1ccccc1)C(Br)C(Br)c1ccccc1 (stereo not given) | 39.5% (inactive)
COc1cc2cc(Oc3ccc(NC(=O)Nc4ccc(F)c(C(F)(F)F)c4)cc3)c(C)nc2cc1OCCN1CCOCC1 | 19.3% (inactive)
